Results from the supplement of paper PMC4962491.
± gives the standard deviation of the averaged measurements.

Tested on: FaDu
Experiment: mitochondrial oxygen consumption rate normalised to cell number, Z score vs plate DMSO wells; higher = higher oxygen consumption (negative = OCR reduction)
Settings: treatment time 24 h, assay medium: 5 mM glucose, 5 mM pyruvate, 4 mM glutamine
Method: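 Secondary screen: FaDu cells were incubated 24 h with the top 130 primary hits at 0.08, 0.4, 2 or 10 uM. Mitochondrial-specific OCR (basal minus antimycin A) was measured on a Seahorse XF96 in medium with 5 mM glucose, 5 mM pyruvate and 4 mM glutamine and normalised to Hoechst cell number. OCR score = (OCR - mean of plate DMSO wells) / SD of plate DMSO wells. Three repeats.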
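Note: compound exposure in DMEM (4 mM L-glutamine, 5 mM glucose), antimycin A injected at 2 µM after the basal reading and its residual OCR subtracted from basal.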

| SMILES | mitochondrial oxygen consumption rate normalised (0.08 µM) | mitochondrial oxygen consumption rate normalised (0.4 µM) | mitochondrial oxygen consumption rate normalised (2 µM) | mitochondrial oxygen consumption rate normalised (10 µM) |
| --- | --- | --- | --- | --- |
| O=C(Nc1ccc([N+](=O)[O-])cc1Cl)c1cc(Cl)ccc1O | -1.26 ± 1.4 | -0.286 ± 0.41 | 0.259 ± 0.76 | -12.5 ± 0.17 |
| CC(=O)O[C@H]1C[C@@]2(C)[C@@H](C[C@@H](O)[C@H]3[C@@]4(C)CC[C@@H](O)[C@@H](C)[C@@H]4CC[C@@]32C)/C1=C(\CCC=C(C)C)C(=O)O | 0.246 ± 2.1 | -0.851 ± 1.9 | 0.0549 ± 0.78 | -0.138 ± 1.1 |
| CCCCCCCCCCCCCCCC[N+](C)(C)CCN(Cc1ccc(OC)cc1)c1ncccn1 | 0.201 ± 1.1 | 1.55 ± 0.82 | 0.248 ± 1.4 | -5.99 ± 0.8 |
| Nc1ccc2cc3ccc(N)cc3nc2c1 | 0.988 ± 0.79 | 1.43 ± 0.73 | -2.56 ± 1.5 | -6.68 ± 1.4 |
| COc1ccc2c(c1)c(CC(=O)O)c(C)n2C(=O)c1ccc(Cl)cc1 | -1.16 ± 1.6 | -0.0955 ± 0.33 | 0.286 ± 1.6 | -0.792 ± 1.6 |
| S=c1[nH]cnc2nc[nH]c12 | 0.147 ± 1.5 | 0.888 ± 1.4 | -2.8 ± 1.2 | -2.54 ± 0.98 |
| Cc1ccc2c(Br)cc(Br)c(OC(=O)c3ccccc3)c2n1 | 1.43 ± 0.79 | 0.324 ± 0.71 | -3.89 ± 1.2 | -4.73 ± 1.5 |
| CC[n+]1c(-c2ccccc2)c2cc(N)ccc2c2ccc(N)cc21 | -0.559 ± 1.1 | -1.04 ± 0.79 | -3.43 ± 2.4 | -6.28 ± 1.8 |
| NS(=O)(=O)c1cc2c(cc1Cl)N=CNS2(=O)=O | -0.245 ± 2.1 | 0.722 ± 0.73 | 0.0559 ± 1.2 | 0.507 ± 1.1 |
| Nc1ncn([C@@H]2O[C@H](CO)[C@@H](O)[C@H]2O)c(=O)n1 | -0.369 ± 1.5 | 1.15 ± 0.3 | -1.48 ± 1.4 | -2.3 ± 1.5 |
| COc1ccc2cc3[n+](cc2c1OC)CCc1cc2c(cc1-3)OCO2 | -0.246 ± 0.98 | -0.535 ± 0.76 | -6.29 ± 0.22 | -13.55 ± 0.13 |
| CC(COc1ccccc1)NC(C)C(O)c1ccc(O)cc1 (stereo not drawn) | 0.276 ± 1.4 | 1.57 ± 0.3 | 0.21 ± 1.1 | 0.099 ± 1 |
